# Experimental data: the supplement of paper PMC10037445
# In all, about 2,900 compounds were measured (“IRF Lucia reporter activity, fold change vs agonist alone”: median about 0.9, highest 2% from about 2.8 on). The full list was thinned out, with the highest values kept by preference.
# Experiments:
# [1] = test system: RAW-Dual; experiment: IRF Lucia reporter activity, fold change vs agonist alone; higher = enhanced IRF activity; details: library stock concentration (final ~1000-fold dilution): 10 mM, agonist: MPLA (TLR4) […]
# Outline: (§1)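 Cytotoxic wells were those whose IncuCyte confluency was below 70% of agonist controls in both mask sets. The cells were RAW-Dual macrophages at 50,000 cells/well in DMEM on 384-well plates, dosed with 50 nL of library stock by pin tool, stimulated with a PRR agonist 1 h later, and kept at 37 °C, 5% CO2 for 20 hours. IRF and NF-κB reporter activity, as fold change over agonist-alone wells, came from supernatant read by QuantiLuc luminescence and QuantiBlue absorbance, respectively.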
# [2] = test system: RAW-Dual; experiment: IRF Lucia reporter activity, fold change vs agonist alone; cytotoxicity flag (confluency mask): not cytotoxic; higher = enhanced IRF activity; details: library stock concentration (final ~1000-fold dilution): 10 mM
# Outline: as §1
# [3] = test system: RAW-Dual; experiment: IRF Lucia reporter activity, fold change vs agonist alone; cytotoxicity flag (confluency mask): cytotoxic (confluency <70% of control); higher = enhanced IRF activity; details: library stock concentration (final ~1000-fold dilution): 10 mM
# Outline: as §1
# [4] = cytotoxicity flag (confluency mask): not cytotoxic
# [5] = agonist: 3'3'-cGAMP (STING) 10 ug/mL
smiles,measurement,setting,value
CCC(C)C(NC(=O)C(C(C)CC)N(C)C(C)=O)C(=O)NC(=O)C(NC(CC(C)C)C(=O)C1(C)CO1)C(C)O (stereo not drawn),IRF Lucia reporter activity,[1]; [4],2.09
same,IRF Lucia reporter activity,[2]; [5],1.55
same,IRF Lucia reporter activity,[2]; agonist: LPS (TLR4) 0.1 ug/mL,4.46
COc1cc2c(cc1OC)C(Cc1ccc(O)c(Oc3cc4c(cc3OC)CCN(C)C4Cc3ccc(O)cc3)c1)N(C)CC2.[O-][Cl+3]([O-])([O-])O (stereo not drawn),IRF Lucia reporter activity,[2]; [5],0.0548
same,IRF Lucia reporter activity,[2]; agonist: LPS (TLR4) 0.1 ug/mL,0.74
Cc1sc2c(c1C)C(c1ccc(Cl)cc1)=NC(CC(=O)OC(C)(C)C)c1nnc(C)n1-2 (stereo not drawn),IRF Lucia reporter activity,[1]; cytotoxicity flag (confluency mask): cytotoxic (confluency <70% of control),0.122
same,IRF Lucia reporter activity,[3]; [5],0.193
same,IRF Lucia reporter activity,[3]; agonist: LPS (TLR4) 0.1 ug/mL,0.185
CC(C)c1ccc2c(c1O)CCC1C3=C(CCC21C)C(=O)OC3 (stereo not drawn),IRF Lucia reporter activity,[2]; [5],0.917
same,IRF Lucia reporter activity,[2]; agonist: LPS (TLR4) 0.1 ug/mL,1.25
CCC12C=CCN3CCC4(c5ccc(OC)cc5N(C)C4C(O)(C(=O)OC)C1OC(C)=O)C32 (stereo not drawn),IRF Lucia reporter activity,[1]; [4],1.06
same,IRF Lucia reporter activity,[2]; [5],0.891
same,IRF Lucia reporter activity,[2]; agonist: LPS (TLR4) 0.1 ug/mL,1.25
